Source: PubChem BioAssay
BAZ2B inh – BAZ2B (human) inhibition; Q9UIF8; AlphaScreen BAZ2B-H3K14Ac peptide displacement; Potency, µM (series often up to 114 µM), for inactives: at the top dose activity change, negative = inhibition, hits mostly inhibitors; actives 4.4% (n = 360,000); note: % is set by controls: 0 for no effect and ±100 for the full control effect; nearly all actives have a fitted effect of over 60% in size
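Complex of BAZ2B and biotin-H3K14Ac (50 nM apiece) forms over 30 min at RT, then faces library compounds up to 110 uM for another 30 min; AlphaScreen beads added, 20 min dark incubation, luminescence read.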
Sfp inh – Sfp phosphopantetheinyl transferase inhibition; Q9F4F7; Biochemical Sfp PPTase activity, qHTS; Potency, µM, for the others: largest response in the series, negative = inhibition, actives largely listed as inhibitors; actives 3.5% (n = 310,000);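 note: the enzyme is Sfp with the accession as filed and its product quenches rhodamine fluorescence; 0% = enzyme reaction without inhibitor and -100% = no enzyme wells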
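Sfp 15 nM + cpd, 15 min RT; start w/ rhodamine-CoA 5 uM, BHQ-2-YbbR 12.5 uM (final); 50 mM Hepes pH 7.6, 10 mM MgCl2, 0.01% NP-40, 0.01% BSA; read 525/598 nm at 0 and 30 min.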
JMJD2A Tudor inh – inhibitors of human JMJD2A Tudor domain | Potency, µM (highest dose often 114 µM), without a hit: at the highest dose activity change, negative = inhibition, actives largely listed as inhibitors | AlphaScreen JMJD2A-Tudor / H3K4me3 peptide binding | actives 4.4% (n = 390,000); note: % is set by controls: 0 for no effect and ±100 for the full control effect; nearly all actives have a fitted effect of over 50% in size
Target sequence (O75164 whole entry, looked up, the tested form may be a part): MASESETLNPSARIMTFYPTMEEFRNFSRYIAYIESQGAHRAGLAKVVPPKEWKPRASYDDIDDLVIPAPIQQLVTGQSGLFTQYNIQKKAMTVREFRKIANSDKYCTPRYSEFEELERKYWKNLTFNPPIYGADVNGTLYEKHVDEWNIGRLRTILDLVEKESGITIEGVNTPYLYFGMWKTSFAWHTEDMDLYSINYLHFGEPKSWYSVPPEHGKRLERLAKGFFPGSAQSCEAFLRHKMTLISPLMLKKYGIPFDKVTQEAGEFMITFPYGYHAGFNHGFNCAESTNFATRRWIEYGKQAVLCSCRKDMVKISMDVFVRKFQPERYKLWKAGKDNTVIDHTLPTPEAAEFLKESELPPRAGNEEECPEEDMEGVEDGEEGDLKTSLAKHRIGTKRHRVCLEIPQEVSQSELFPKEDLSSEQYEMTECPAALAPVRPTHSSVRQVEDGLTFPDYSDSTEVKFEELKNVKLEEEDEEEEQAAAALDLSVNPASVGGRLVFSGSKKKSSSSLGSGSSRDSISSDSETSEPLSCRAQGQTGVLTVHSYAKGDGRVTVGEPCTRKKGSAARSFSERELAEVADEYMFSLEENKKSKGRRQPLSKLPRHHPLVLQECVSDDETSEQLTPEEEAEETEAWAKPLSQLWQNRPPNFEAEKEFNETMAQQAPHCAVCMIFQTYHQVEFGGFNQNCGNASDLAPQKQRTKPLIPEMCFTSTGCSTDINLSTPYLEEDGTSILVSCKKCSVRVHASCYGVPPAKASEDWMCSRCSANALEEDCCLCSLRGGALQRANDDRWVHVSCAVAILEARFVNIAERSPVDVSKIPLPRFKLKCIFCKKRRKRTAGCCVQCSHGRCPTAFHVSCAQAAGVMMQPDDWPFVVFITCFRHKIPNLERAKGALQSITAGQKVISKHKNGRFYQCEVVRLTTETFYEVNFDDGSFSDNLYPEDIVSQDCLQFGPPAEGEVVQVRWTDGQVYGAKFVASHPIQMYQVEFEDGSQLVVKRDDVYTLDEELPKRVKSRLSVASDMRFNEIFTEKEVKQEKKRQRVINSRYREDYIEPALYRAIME
G9a block – blocks human histone lysine methyltransferase G9a; actives 8.8% (n = 350,000); G9a H3K9 monomethylation, AlphaScreen, 2 h; Potency, µM (titrated, usually from 102 µM), for the others: at the top dose activity, negative = inhibition, usual class: inhibitors; Q96KQ7; note: % is set by controls: 0 for no effect and ±100 for the full control effect; nearly all actives have a fitted effect of over 75% in size
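Compounds were preincubated with 20 nM G9a for 15 min, after which biotinylated H3K9 peptide (500 nM) and SAM (20 uM) started a 2 h room-temperature reaction. Monomethylated product was quantified by antibody-based AlphaScreen chemiluminescence.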
L3MBTL1 block – blocks human L3MBTL1; Q9Y468; AlphaScreen L3MBTL1–H3K9me1 peptide binding; Potency, µM (doses to about 57.1 µM), inactives show at the top dose activity, negative = inhibition, most hits filed as inhibitors; actives 0.66% (n = 230,000); AID 485360; note: % is set by controls: 0 for no effect and ±100 for the full control effect; nearly all actives have a fitted effect of over 60% in size
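L3MBTL1 (50 nM) pre-complexed 30 min with biotinylated H3(1-15)K9me1 peptide (75 nM), then compounds added for 30 min at room temperature; AlphaScreen streptavidin donor/nickel chelate acceptor beads (10 ug/mL final) read after 30 min dark incubation.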
HP1b binding inh – HP1-beta chromodomain-methylated histone interaction inhibition. actives 0.56% (n = 390,000). AID 540317. Potency, µM (doses to about 114 µM), inactives show at the highest dose activity change, negative = inhibition, actives largely listed as inhibitors. AlphaScreen HP1-beta / biotin-H3K9me3 peptide binding; note: nearly all actives have a fitted effect of over 70% in size
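AlphaScreen: HP1-beta (50 nM) preformed 30 min with biotin-H3(1-18)K9me3 peptide (50 nM) in PBS pH 7.4, 0.01% Tween-20. Compound added for 30 min at RT, then streptavidin donor/nickel chelate acceptor beads (10 ug/mL) for 30 min.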
An asterisk follows results filed as active; u = inconclusive; x = no result given; [ ] = dose if it differs, or a comment. A selection: hits, their analogues and other compounds. The true share with any hit is near 12%. Calls come from the whole dose curve; as a rule, active = well fitted curve in the direction sought with a large enough effect; inconclusive = small, poorly fitted or top-dose-only effect, or another doubt; inactive = no such curve, though single readings can be large; an effect the other way counts as inactive or inconclusive. Potency is the fitted concentration of half-maximal effect.

SMILES	BAZ2B inh	Sfp inh	JMJD2A Tudor inh	G9a block	L3MBTL1 block	HP1b binding inh
Cc1cc(C)nc(N(C#N)CN2C(=O)c3ccccc3C2=O)n1	29.8%	89.1µM*	-0.6%	4.8%[12.7 µM]	35.6%	11.2%
O=C1N=C(N2CCN(c3ccccc3)CC2)S/C1=C\c1ccco1	50.1µM*	-64.9%	u	39.8µM*	u	-9.0%
O=C1C2C(c3ccccc3)CC=CC2C(c2ccc(C(F)(F)F)cc2)N1Cc1ccccc1 (stereo unspecified)	x	-7.3%	-20.7%	x	x	9.5%
CCOc1ccc(NC(=O)c2oc3ccccc3c2NC(=O)C(C)Oc2ccccc2)cc1 (stereo unspecified)	-16.7%	x	-8.9%	-4.3%[59 µM]	x	31.1%
CC1CN(CCCCOc2ccc3ccccc3c2)CC(C)O1 (stereo unspecified)	u	-11.4%	1.41µM*	2µM*	-0.8%	u
COc1cc(NC(=O)Nc2ccccc2)c(OC)cc1NC(=O)CN1CCCCC1	50.1µM*	-15.0%	39.8µM*	3.9%[12.7 µM]	x	u
CCC(C)NC(=O)c1ccc(Cl)c(S(=O)(=O)Nc2ccccc2N2CCOCC2)c1 (stereo unspecified)	-18.1%	x	-14.0%	-2.7%[0.501 µM]	9.7%	31.3%
COC(=O)c1ccc(Oc2cc(C)nc(Cl)n2)cc1	-23.1%	23.0%	-4.6%	19.3%	3.1%	41.6%
Cc1cccc(COC(=O)CCCNC(=O)c2ccc(Cl)cc2)c1	52.9%	x	33.4%	u	13.7%	59.8%
Cn1cccc1/C=C1\SC(=S)N(NC(=O)c2ccccc2Cl)C1=O	u	2.0%	-12.6%	-17.2%[59 µM]	-9.9%	12.9%
Cc1cc(C(=O)Nc2cccc3ccccc23)c(C)o1	-17.5%	5.3%	-22.4%	14.5%	x	-14.2%
O/N=C1\CCCc2c1nc(-c1ccccc1F)n2O	50.1µM*	u	31.6µM*	22.4µM*	x	-2.4%
O=C(CN1CCCCCC1)Nc1nc2ccccc2s1	x	x	22.4µM*	x	x	u
Cc1ccccc1-n1c(SCC(=O)c2cc(C)n(C)c2C)nnc1-c1ccncc1	u	2.4%	-26.7%[57.1 µM]	70.8µM*	-16.1%	1.1%
CC(=O)c1ccc(NC(=O)CSc2nnc3ccc(-c4ccc(Cl)cc4)nn23)cc1	1.5%	x	-0.6%	-17.9%[59 µM]	x	42.3%
COc1cc(NC(=O)c2ccccc2F)c(OC)cc1NC(=O)CN1CCOCC1	-34.3%	14.7%	-19.9%	44.7µM*	-4.8%	19.0%
COc1ccc(-c2nc(SCC(=O)Nc3c(C)cc(C)cc3C)n[nH]2)cc1	-1.4%	x	2.6%	2.8%[59 µM]	x	30.6%[57 µM]
CC(C)(C)c1ccc(-c2n[nH]c(=S)n2-c2ccccc2)cc1	12.3%	15.5%	-20.4%	2.82µM*	8.8%	49.2%
Cc1cc(C)cc(OCCn2ccnc2)c1	-23.9%	20.9%	-34.9%	-8.1%	x	23.7%
COc1cc(OC)c(NC(C)C(=O)NCc2ccccc2)cc1Cl (stereo unspecified)	u	u	-27.7%	u	x	14.4%
OCCN(CCCn1c(-c2ccncc2)nc2ccccc21)c1nc(CN2CCCCC2)cs1	-1.2%	11.8%	-17.7%	-22.3%	1.0%	7.2%
O=C(CCCN1C(=O)/C(=C\c2cccs2)SC1=S)NNC(=O)c1ccncc1	u	19.0%	50.1µM*	-5.0%	0.4%	22.9%
CC(=O)Nc1ccc2c(c1)ncn2C	-1.3%	10.4%	-14.5%[57.1 µM]	-0.1%[59 µM]	3.2%	59.9%
O=C(Cn1cnc2ccccc2c1=O)NCCC(=O)Nc1ccc(F)cc1	-12.6%	10.7%	-2.1%	-10.9%	x	20.0%
O=C(Nc1ccccc1N1CCCC1)C1CCN(S(=O)(=O)c2ccccc2C(F)(F)F)CC1	-31.2%	x	u	35.5µM*	u	20.4%
SMILES	BAZ2B inh	Sfp inh	JMJD2A Tudor inh	G9a block	L3MBTL1 block	HP1b binding inh
CN(Cc1ccccc1F)c1ncnc2sccc12	7.3%	-1.2%	12.7%	1.2%	x	59.3%
C#CCOCCOCCOCCNc1nc(N2CCN(C(=O)[C@H](C(C)C)n3cc(CCO)nn3)CC2)nc(N2CCN(C(=O)[C@H]([C@@H](C)CC)n3cc(CCC(=O)O)nn3)CC2)n1	x	x	-23.2%	x	x	12.6%
Cc1nn2c(=O)cc(COC(=O)c3cccc(NC(=O)COc4ccc(C)c(C)c4)c3)nc2s1	-3.8%	x	-7.0%	30.6%[59 µM]	x	31.4%
COc1ccc(-c2nc(S(=O)(=O)c3ccc(C)cc3)c(N3CCCCC3)o2)cc1	u	x	50.1µM*	3.55µM*	x	u
CCC1CC=CC2C1C(=O)N(Cc1ccccc1)C2c1ccoc1 (stereo unspecified)	x	-14.5%	18.6%	x	x	58.2%
Cc1ccc(-c2ccc(/C=C3\SC(N4CCOCC4)=NC3=O)o2)cc1	x	39.8µM*	-15.8%[11.4 µM]	31.6µM*	x	-28.8%
Cc1csc(Nc2nc(N)c(C(=O)Nc3ccccc3)o2)n1	u	0.6%	-10.7%	-8.7%	x	45.4%
Cc1ccc(S(=O)(=O)Nc2ccc3c(c2)ncn3C(C)(C)C)cc1	-3.0%	1.8%	-3.3%	-2.2%[59 µM]	-1.0%	31.5%
CC(C)Oc1cccc(C(=O)Nc2ccc3oc(-c4ccccc4)nc3c2)c1	0.2%	x	-20.1%	-2.7%[59 µM]	x	26.0%
CC(=O)Nc1ccc(NC(=O)CSc2nc(N)c(NC(=O)c3ccco3)c(=O)[nH]2)cc1	50.1µM*	-2.8%	-14.6%	-5.3%[12.7 µM]	x	13.8%
Cc1ccccc1NC(=O)COC(=O)c1ccccc1SCC(=O)N1CCCC1	0.1%	2.6%	0.7%	u	x	31.7%
Cc1ccc(NC(=S)N(CCCN2CCOCC2)Cc2ccco2)cc1	-14.4%	-29.4%	-5.6%	39.8µM*	-2.1%	26.1%
COc1ccc(CNC(=O)c2ccccc2SCC(=O)N2CCCC2)cc1OC	-5.0%	x	-9.8%	44.7µM*	-12.4%	24.6%
CN(C)c1ccc(NC(=O)c2cnsn2)cc1	-19.5%	-5.0%	u	50.1µM*	-10.5%	-5.8%
CC(C)N(C(C)C)S(=O)(=O)c1ccc(NN)nc1	-34.1%	79.4µM*	-34.0%	3.3%[12.7 µM]	x	34.0%
COc1ccc(S(=O)(=O)N2CCN(c3ccccc3)CC2)cc1-c1noc(C)n1	-4.7%	x	-13.7%	4.7%[59 µM]	x	39.5%
O=C(NCCCCc1ccccc1)C12CN(Cc3ccccc3)CC1C(c1ccc([N+](=O)[O-])cc1)=NO2 (stereo unspecified)	15.1%	28.2µM*	u	u	-14.6%	13.7%
C#C[C@]1(O)CC[C@H]2[C@H]3[C@H](CC[C@@]21C)C1=C(CC(=O)CC1)C[C@@H]3C	x	13.9%	x	-43.1%[12.7 µM]	x	x
Cc1ccc(C(=O)Nc2ccc(Oc3ccc(C(=O)O)c(C(=O)O)c3)cc2)cc1C	-12.6%	3.1%	79.4µM*	u	x	29.5%
O=C(/C=C/C(=O)Oc1ccccc1C(=O)O)Oc1ccccc1C(=O)O	x	-5.5%	x	x	x	x
